Most compounds without a hit are left out; they make up all but 2.3% or so of the library.
CHO-K1 Ca antag = M1 antagonist counterscreen hit in parental CHO-K1 cells. ATP-induced calcium, Fluo-8 fluorescence. inhibition, % at 3 µM. hit rate 0.6% among 360,000. AID 602250;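 active = inhibition above a per-plate cutoff, the plate's mean sample inhibition plus 3 SD, cut at about 24% in these data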
CHO-K1 Ca ag = counter-screen for M1 agonists: effect in parental CHO-K1 cells | activation, % at 3 µM | Fluo-8 calcium fluorescence; scaled to maximal ATP response, vehicle zero | hit rate 0.48% among 360,000; in the data active = activation above about 15%;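 note: untransfected CHO-K1 host cells lacking M1 receptor as counterscreen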
CHRM1 antagonist = human M1 muscarinic receptor antagonists, primary screen, CHO-K1 cells, Fluo-8 calcium fluorescence, 1536-well; Muscarinic acetylcholine receptor M1 (Homo sapiens), P11229; CHO-K1 hM1, ACh EC80 antagonist; inhibition, % at 3 µM; hit rate 1.3% among 360,000;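 active = percent inhibition above its own plate's cutoff, namely the mean of that plate's compound wells plus 3 SD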;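 note: peak over basal fluorescence ratio during 140 s after agonist addition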
Target sequence (P11229 whole entry, looked up): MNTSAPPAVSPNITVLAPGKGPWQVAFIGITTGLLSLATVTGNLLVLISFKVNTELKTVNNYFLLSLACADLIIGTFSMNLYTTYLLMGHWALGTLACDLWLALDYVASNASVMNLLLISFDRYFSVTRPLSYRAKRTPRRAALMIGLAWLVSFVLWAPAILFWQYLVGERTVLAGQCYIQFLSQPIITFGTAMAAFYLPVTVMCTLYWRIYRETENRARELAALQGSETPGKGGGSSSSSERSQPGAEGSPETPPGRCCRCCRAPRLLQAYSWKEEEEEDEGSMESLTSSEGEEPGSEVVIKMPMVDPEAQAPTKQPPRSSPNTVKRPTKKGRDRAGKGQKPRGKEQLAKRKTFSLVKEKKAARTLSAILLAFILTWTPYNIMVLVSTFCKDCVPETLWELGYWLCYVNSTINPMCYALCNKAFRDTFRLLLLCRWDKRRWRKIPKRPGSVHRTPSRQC
CHO-K1 Ca PAM = nonselective calcium activators in parental CHO-K1 cells, primary screen, counter-screen for M1 PAM project, cell-based, Fluo-8 calcium fluorescence, full deck, 1536-well. ATP EC20; 0% at ATP EC20, 100% at ATP max. activation, % at 3 µM. hit rate 0.02% among 360,000. AID 602247, 2012;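 active = activation above the run cutoff, the mean activation of all test compounds plus 3 SD, cut at about 40% in these data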;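 note: peak over basal fluorescence ratio in a 140 s read after ATP addition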
M1 PAM = human M1 muscarinic receptor positive allosteric modulators, primary screen, CHO-K1 cells, Fluo-8 calcium fluorescence, 1536-well | CHO-K1 hM1, ACh EC20; 0% = ACh EC20, 100% = maximal ACh | activation, % at 3 µM | hit rate 0.088% among 360,000 | AID 588819, 2011; in the data active = activation above about 19%, passing the limit was not always enough
M1 ag = human M1 muscarinic receptor agonists, primary screen, Fluo-8 calcium fluorescence, CHO-K1 cells, HTS. Muscarinic acetylcholine receptor M1 (Homo sapiens), P11229. CHO-K1 hM1, agonist mode; 0% DMSO, 100% acetylcholine EC100. activation, % at 3 µM. hit rate 0.33% among 360,000. AID 588814, 2011;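 active = activation above the run's mean compound activation plus 3 SD, cut at about 16% in these data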;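 note: peak over basal fluorescence ratio within a 140 s kinetic read after compound addition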
Of the large screens only hits and unclear results are named; the others gave an inactive call.

Cc1c(C(=O)Nc2ccccc2N2CCN(C)CC2)oc2ccc(F)cc12	none
CCOc1cccc(-c2c(C(=O)N/N=C/c3sccc3C)nnn2-c2nonc2N)c1	none
OC(c1ccc2c(c1)OCO2)c1ncc(-c2cccc(C(F)(F)F)c2)[nH]1 (centres undefined)	none
Cc1ccccc1-c1nnc(SCC(=O)N2CCCC2)o1	none
Cc1ccc(-c2cnc(C(O)c3cc(F)cc(Cl)c3)[nH]2)cc1 (centres undefined)	none
Cc1nn(C)c(C(=O)Nc2cccc(Nc3ccccc3)c2)c1[N+](=O)[O-]	CHRM1 antagonist 26
CN(C(=O)c1cccc(NC(=O)Cc2cccc(NC(=O)C3CCCN(C(=O)CCc4ccccc4)C3)c2)c1)C1CCC1 (centres undefined)	none
C[C@]1(CO)CCC[C@@]2(C)C1CC[C@@H](CO)[C@@H]2CCc1ccoc1 (some centres undefined)	CHO-K1 Ca antag 29.9
CN1OC[C@@H]2CN(S(=O)(=O)c3cccc4ccccc34)[C@H](c3ccc(-c4ccccc4)cc3)C[C@@H]21	M1 PAM 25.0
CN(Cc1ccccc1)C(=O)[C@@H]1CCCN1C(=O)[C@@H]1CCCN1C(=O)c1ccccc1	none (no result: CHRM1 antagonist, M1 PAM, M1 ag)
CCCC(c1nnnn1CS(=O)(=O)c1ccc(C)cc1)N1CCC(C(N)=O)CC1 (centres undefined)	none
CC1=CC(=O)C2(C)C(C)=C(C)C12C (centres undefined)	none
NS(=O)(=O)c1cccc(NC(=O)COC(=O)CN2C(=O)c3ccccc3C2=O)c1	none
CCOc1ccc(C(=O)NCC(=O)OCC(=O)N(C)CC(=O)Nc2ccccc2CC)cc1OCC	none
CCn1cc(S(=O)(=O)CC(=O)Nc2ccc(C)cc2)c2ccccc21	CHO-K1 Ca antag 27
OCCNc1nc(NCCC2=CCCCC2)nc(N2CCOCC2)n1	CHO-K1 Ca antag 24.5
Cc1sc2ncnc(N3CCN(S(=O)(=O)c4ccc(F)cc4)CC3)c2c1C	CHRM1 antagonist 29
COc1cccc(-c2nnc(SCC(=O)NC3CCS(=O)(=O)C3)n2C)c1 (centres undefined)	none
CN(Cc1ccccc1)C(=O)c1[nH]c(C(F)(F)F)nc1-c1ccccc1	none
O=C(Cc1cccc(NC(=O)C2CCCN(C(=O)c3ccccc3)C2)c1)Nc1ccc(C(=O)N2CCOCC2)cc1 (centres undefined)	none
O=C(Nc1ccc(Cc2ccncc2)cc1)C1CCC(N2C(=O)C3C4C=CC(C4)C3C2=O)CC1 (centres undefined)	CHO-K1 Ca ag 18
O=C(CSc1nnc(SCc2ccccc2)s1)NNC(=S)Nc1ccccc1	CHO-K1 Ca antag 29
CC1CC(C)CN(c2nc3c(c(=O)[nH]c(=O)n3C)n2CCCSc2nc3ccccc3s2)C1 (centres undefined)	none
CCOc1ccc(OCCSc2nc3ccccc3[nH]2)cc1	none
CC(C)=C(NC(=O)c1ccccc1Cl)C(=O)NCCc1nc2ccccc2[nH]1	none
CSc1cccc(CN2CCC(Oc3cccc(C(=O)N4CCCC4)c3)CC2)c1	none
O=C(NC1CCCC1)c1ccc2nc(-c3ccco3)c(-c3ccco3)nc2c1	CHO-K1 Ca antag 26.1
CC(OC(=O)c1ccc2ncsc2c1)C(=O)Nc1cccc(Cl)c1 (centres undefined)	CHRM1 antagonist 32
COc1cc(/C=C/C(=O)OCC(=O)Nc2ccc([N+](=O)[O-])cc2)ccc1O	CHO-K1 Ca ag 19, M1 ag 25
Cc1nn(C)c(C)c1N1C(=O)c2cccc3c(Br)ccc(c23)C1=O	none
Cc1cc(O)c(C(=O)/C=C/c2ccccc2Br)c(=O)o1	CHO-K1 Ca ag 18
OCc1ccc2c(c1)c(-c1ccc3c(c1)OCCO3)c(-c1ccccc1)n2-c1ccccc1	none
O=C(Nc1ccccc1Cl)N1CCN(c2ccc3nnc(-c4ccc(F)cc4)n3n2)CC1	none
O=C(NCC1CCCO1)c1cccs1 (centres undefined)	M1 PAM 19
COc1ccc(/C=C/C(=O)c2cc(F)ccc2OC(=O)c2ccccc2)cc1OC	CHO-K1 Ca antag 24
CCCN1C2CCCC1CC(NC(=S)Nc1ccc(OC)cc1)C2 (centres undefined)	none
COc1ccc(NC(=O)c2ccc(NC(=O)CSc3nc(N)cc(=O)[nH]3)cc2)cc1	none
CC(=O)c1cc(Cl)ccc1OCc1cccc(S(=O)(=O)N2CCOCC2)c1	CHO-K1 Ca ag 16, CHRM1 antagonist 31
CCc1nc2ccc(C(=O)N(C)Cc3ccco3)cn2c1N(CC)Cc1cccc(Br)c1	none
CCCNC(=O)C1(C)CCCN(Cc2ccc(Oc3ccccc3)cc2)C1 (centres undefined)	CHRM1 antagonist 39.7
Cc1cc(C(=O)Nc2ccon2)ccc1[N+](=O)[O-]	CHO-K1 Ca ag 21
CC(=O)c1ccc(NC(=O)Nc2ccc(Br)cc2C)cc1	CHRM1 antagonist 30.9
Clc1cccc(Cl)c1C[n+]1ccc2ccccc2c1	CHRM1 antagonist 31.4
Cc1cccc(C)c1OCc1cc(C(=O)N2CCC(c3ccncc3)CC2)no1	CHRM1 antagonist 29
O=C(Nc1ccccc1C(F)(F)F)C(O)(c1ccccc1)C1CCCCC1 (centres undefined)	none
CC(CC(=O)N(C)c1c(N)n(Cc2ccccc2)c(=O)[nH]c1=O)c1ccccc1 (centres undefined)	CHRM1 antagonist 28
CCOC(=O)c1ccccc1NC(=O)Cc1ccc(S(=O)(=O)N2CCCC2)s1	none
Cc1c(N=C/C=C/c2ccccc2)c(=O)n(-c2ccccc2)n1C	CHRM1 antagonist 99.9
CCOC(=O)C1=C[C@@H](C2CCCC2)N(S(=O)(=O)c2ccc([N+](=O)[O-])cc2)[C@H]1c1ccccc1	CHO-K1 Ca antag 31, CHRM1 antagonist 44
Cc1ccc(C(NC(=O)C2CCN(CCOc3ccccc3)CC2)c2ccccn2)cc1 (centres undefined)	CHRM1 antagonist 33
Cc1cccc(C)c1-n1nnnc1C(c1cc2ccccc2o1)N1CCN(C/C=C/c2ccccc2)CC1 (centres undefined)	CHRM1 antagonist 56
COc1ccccc1CNC(=O)CN(c1ccc(C)cc1)S(=O)(=O)c1c(C)n[nH]c1C	none
Cc1ccc2[nH]c(C(=O)N3CCCCC3)cc2c1	none
COc1ccc(Sc2ccc(NC(=O)c3ccccc3Cl)cc2C#N)cc1	none
CCOc1ccc(C(=O)N(c2ccccn2)C2CCCCC2)cc1	none

Assay outcomes from PubChem BioAssay.
